Screening results as filed in PubChem BioAssay.
Rows were chosen to be rich in hits. Some 11% of all compounds tested hit in one or more screens of this group.
Vaccinia mCherry: qHTS for Stage-Specific Inhibitors of Vaccinia Orthopoxvirus: mCherry Reporter Primary qHTS | Vaccinia virus mCherry reporter infection, fluorescence | Potency, µM (series often up to 36.5 µM), for inactives: top-dose activity change, negative = inhibition, hits mostly inhibitors | 310,000 tested, 0.63% active | AID 720579, 2013; calls by dose curve; tested in A549 cells; further: on the % scale 0 is the no-effect control and ±100 the full control effect; nearly all actives have a fitted effect of over 35% in size
NS1 function inh: qHTS Assay for Inhibitors of Influenza NS1 Protein Function; 270,000 tested, 0.4% active; AID 2326, 2010; Potency, µM (doses to about 46.1 µM), for inactives: at the highest dose activity, positive = more growth; calls by dose curve; further: actives are rising curves; nearly all actives have a fitted effect of over 50% in size
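A cell-based growth assay was used: compounds that relieve NS1-induced slow growth of budding yeast raise OD600. Assay medium was yeast nitrogen base with ammonium sulphate and -URA supplement, pH 6.0, with 2% galactose.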
VACV Venus inh: qHTS for Stage-Specific Inhibitors of Vaccinia Orthopoxvirus: Venus Reporter Primary qHTS. Vaccinia virus Venus reporter expression, fluorescence. Potency, µM (doses to about 36.5 µM), inactives show top-dose activity change, negative = inhibition, most hits filed as inhibitors. 330,000 tested, 0.46% active. AID 720580, 2013; calls by dose curve; tested in A549 cells; further: on the % scale 0 is the no-effect control and ±100 the full control effect; nearly all actives have a fitted effect of over 30% in size
HCV inh: qHTS Assay for Inhibitors of Hepatitis C Virus (HCV); Potency, µM (top dose mostly 41.8 µM), for the others: at the top dose activity change, negative = inhibition, hits mostly inhibitors; Huh7.5.1 HCVcc-Cre infection, luciferase reporter, 44 h; AID 651820, 2012; 340,000 tested, 3.4% active; further: on the % scale 0 is the no-effect control and ±100 the full control effect
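Reporter virus HCVcc-Cre (~0.5 moi) infects cells exposed to compound; seeding density 1,000 cells/well with 4 h settling beforehand. Luminescence, 15 sec read, taken 44 h post-infection following a 15 min RT substrate incubation.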
Pf growth 48h: Primary qHTS for delayed death inhibitors of the malarial parasite plastid, 48 hour incubation. P. falciparum luciferase growth in erythrocytes, 48 h. Potency, µM (top dose mostly 28.7 µM), without a hit: at the highest dose activity change, negative = inhibition, most hits filed as inhibitors. 310,000 tested, 5.9% active; further: on the % scale 0 is the no-effect control and ±100 the full control effect
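Erythrocytes infected with P. falciparum carrying an integrated firefly luciferase reporter (2% hematocrit, 0.1% parasitemia final) were exposed to compounds in RPMI 1640 with 0.5% Albumax at 37 C, 5% CO2. Growth inhibition was scored as reduced luminescence.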
Pf growth 96h: Primary qHTS for delayed death inhibitors of the malarial parasite plastid, 96 hour incubation. P. falciparum luciferase reporter growth, 96 h. Potency, µM (titrated, usually from 28.7 µM), for inactives: at the highest dose activity change, negative = inhibition, most hits filed as inhibitors. 320,000 tested, 6.9% active; further: on the % scale 0 is the no-effect control and ±100 the full control effect
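Plates of compound plus infected erythrocytes (2% hematocrit, 0.05% parasitemia final) incubate 96 hours, 37 C, 5% CO2. Detection reagent added; reduced luminescence from the parasites' luciferase reporter flags inhibition.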
* marks the source's active call; other numbers are inactive results; i = inactive; u = inconclusive; x = no result shown; ! = not active in a repeat; [ ] = dose if it differs, or a comment. Unless noted, the call rests on the fitted dose curve; in most records, active means well fitted inhibition curve with a large enough effect; inconclusive means small, poorly fitted or top-dose-only effect, or another doubt; inactive means no such curve, though single readings can be large or run the other way. Potency means the concentration at half of the fitted maximal effect.

SMILES	Vaccinia mCherry	NS1 function inh	VACV Venus inh	HCV inh	Pf growth 48h	Pf growth 96h
COc1cc2c(cc1OC)-c1cc(N3CCc4ccccc43)nc(=O)n1CC2	-8%	-2%	5%	0%	u	12µM*
CCCCCCCCCn1c2c(c(=N)c3c1CCC3)CCC2	u	-39%	u	0.89µM*	0.29µM*	0.13µM*
COc1ccc(-n2c(Cc3cccn3C)nnc2SCC(=O)Nc2cccc(C)c2C)cc1	-6%	u	-4%	2%	u	u
Cc1ccc(-c2nnn(CC(=O)N(Cc3ccco3)C(C(=O)NC(C)(C)C)c3ccc(C)o3)n2)o1 (stereo not given)	u	5%	u	11µM*	u	-1%
CN1C2CCC1CC(OC(c1ccccc1)c1ccccc1)C2 (stereo not given)	x	-4%	x	u	12µM*	9.5µM*!
CCc1ccccc1NC(=O)c1cc(-c2cccc(O)c2)on1	i	-8%	-10%	-11%	x	-10%
CCCn1c(=O)c(F)cn(Cc2ccc(OC)c([N+](=O)[O-])c2)c1=O	x	5%	x	9%	9%	38%
CC(C)(C)NC(=O)C[C@H]1C[C@H](C(=O)N2CCCCC2)[C@@]2(CCc3ccccc3)c3[nH]c4ccc(Cl)cc4c3CCN2C1=O	-22%	x	u	4%	x	x
COc1cc2c(cc1OC)-c1cc(Nc3ccccc3)nc(=O)n1CC2	-8%	-7%	-17%	26%	u	u
O=C(O)C(Cc1ccccc1)N1C(=O)C=CC1=O (stereo not given)	-12%	x	1%	x	x	x
COc1ccc(-c2cc3ccccc3oc2=O)cc1NC(=O)c1ccc([N+](=O)[O-])o1	11µM*	-4%	u	u	u	2.6µM*
CN(C)c1ccc(S(=O)(=O)N2CCCCC2)cc1NC(=O)CCNC(=O)c1ccco1	x	x	x	16%	12µM*	u
O=C(CN1C(=O)NC2(CCCC2)C1=O)Nc1nc(-c2ccc(F)cc2)cs1	x	-5%	x	13µM*	x	-15%
CCOC(=O)c1c(C)cc(C)[nH]c1=O	-8%	2%	-12%	4%	5%	13%
O=C(C[n+]1cc(-c2ccc(F)cc2)n2c1CCC2)Nc1nc(-c2ccc(F)cc2)cs1	i	-6%	-9%	u	u	u
Cc1ccc(OCCCC(=O)Nc2ccc(S(=O)(=O)N3CCOCC3)cc2)cc1	x	x	x	u	u	-26%
CCC(C)(C)NC(=O)C(c1ccc(C)cc1)N(Cc1ccco1)C(=O)Cn1nnc2ccccc21 (stereo not given)	i	-5%	-18%	-19%	u	74%
COC(=O)c1cc(OC)c(OC)cc1NC(=O)c1ccco1	x	-11%	-18%	6.3µM*	-19%	-35%
COc1cccc(CNC23CC4CC(CC(C4)C2)C3)c1OCc1ccccc1	x	-9%	x	u	10µM*	-15%
CCOc1ccccc1OC(=O)c1ccco1	x	-5%	x	22%	3%	-3%
CN1C(=O)Cc2cc(S(=O)(=O)N3CCN(c4cccc(C(F)(F)F)c4)CC3)ccc21	i	6%	-8%	-15%	-18%	u
CCN1C(=O)c2ccccc2S(=O)(=O)c2ccc(C(=O)NC(C)C)cc21	-5%	4%	-7%	13%	0%[0.00184 µM]	u
COCCNC(=O)/C(C#N)=C/c1cccc(/C=C(\C#N)C(=O)NCCOC)c1	-6%	-32%	1%	10µM*	u	u
CCOc1ccc(NC(=O)c2c3c(nc4ccccc24)CCC3)cc1	i	8%	-13%	13%	4.1µM*	3.7µM*
COC(=O)C1=C(c2ccc(F)cc2OCc2ccccc2)C[C@@H]2CC[C@H]1N2C(=O)NC1CCN(Cc2ccccc2)CC1	-1%	x	u	u	13µM*	u
SMILES	Vaccinia mCherry	NS1 function inh	VACV Venus inh	HCV inh	Pf growth 48h	Pf growth 96h
CCCCn1c(=O)n(CC(O)c2ccccc2)c(=O)c2c1ncn2C1CCCC1 (stereo not given)	x	u	x	-24%	2.9µM*	u
CCOC(=O)c1ccc(S(=O)(=O)Nc2ccc3cn[nH]c3c2)cc1	x	10%	x	11µM*	1%	12%
CCCOc1ccc(-c2nnc(-c3ccco3)o2)cc1	x	-94%	x	7%	-20%	12µM*
COC(=O)c1ccccc1NC(=O)COC(=O)c1ccco1	-12%	-29%	-9%	u	4%	0%[5.75 µM]
CCCN(C(=O)CSCC(=O)Nc1ccc(OC)cc1)c1c(N)n(Cc2ccccc2)c(=O)[nH]c1=O	-6%	x	-7%	15%[8.37 µM]	-18%	8%
COc1ccc(C(=O)N2CCN(c3ccc(NC(=O)c4ccco4)cc3)CC2)cc1	-8%	-4%	-20%	-7%	18%	0%
COc1ccccc1NC(=O)COc1ccccc1C(=O)c1cnn(-c2ccccc2)c1	x	7%	x	-28%	90%	u
COc1cc(C(=O)Nc2cccc3c2CCCC3)cc(OC)c1OC	-22%	-14%	-7%	-16%	-16%	0%
Cc1cccc(C)c1OCC(O)CNC(C)C (stereo not given)	-13%	8%	-1%	13%	x	u
CC(C)=CCOc1ccc([C@@H]2COc3c(ccc4c3C=CC(C)(C)O4)C2)c(O)c1	-23%	x	-17%	4.5µM*	x	x
COc1ccc(C23CC4CC(CC(C4)C2)C3)cc1C(=O)NCCN(C)C	x	4%	x	-6%	u	12µM*
COc1cccc(NC(=O)CN(C)C(=O)CCNS(=O)(=O)c2ccc(C)cc2)c1	x	x	x	-17%	u	u
O=C1Nc2ccccc2C1(O)Cc1ccncc1 (stereo not given)	x	1%	-2%	9%	12%	9.3µM*
COc1ccc(Cn2c(-c3ccc(OC)cc3)nc3ccccc32)cc1	-7%	-5%	0%	u	u	21%
O=C(CN1CCCC1)Nc1sc2c(c1C(=O)Nc1ccc(Br)cc1)CCC2	i	6%	-5%	-22%	12µM*	u
O=[N+]([O-])c1cccc(/C=C2\CCC(/C=N/Nc3ccc4ccccc4n3)=C2N2CCOCC2)c1	-17%	16%	-5%	u	u	0.41µM*
CC(C)Oc1cc(-n2c(=S)[nH]c3ccccc3c2=O)c(Cl)cc1Cl	x	-29%	u	u	5.9µM*	4.7µM*
CC(C)(C)NC(=O)C(c1ccc(O)cc1)N(C(=O)Cn1nnc(-c2ccc(F)cc2)n1)c1ccccc1F (stereo not given)	x	6%	x	4.5µM*	12µM*	u
CC(C)NC(=O)c1ccc(-c2ccc(Cl)c(C(F)(F)F)c2)o1	x	6%	x	-11%	x	3.3µM*
COc1ccc(N2CC(C(=O)Nc3nnc(SCC(=O)NC4CCCC4)s3)CC2=O)cc1 (stereo not given)	2%	7%	4%	0%	-12%	6.6µM*
